# Screening data (PubChem BioAssay)
# SMN2 splice up: enhancers of SMN2 splice variant expression; HEK293 SMN2-luciferase splicing reporter, luminescence, 30-36 h; AID 1458; 2.8% of 210,000 active; Potency, µM (top dose mostly 46.1 µM), for inactives: at the top dose activity change, positive = activation, usual class: activators; further: % of control where 0% means no effect; nearly all actives have a fitted effect of over 55% in size
#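 HEK293 cells carry an SMN2 […]–luciferase reporter in which exon 7 inclusion puts luciferase in frame. Cells were plated 10-12 h before compound addition, then incubated 30-36 h at 37C. ONE-Glo luminescence was read; sodium butyrate at 4.5 mM final served as control.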
# FLuc counter: counter-screen for miR-21 project: firefly luciferase inhibitors or activators | P08659 | purified FLuc, Km substrates, luminescence inhibition | Potency, µM (highest dose often 57.5 µM), without a hit: at the highest dose activity change, negative = inhibition, most hits filed as inhibitors | 6.9% of 360,000 active;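 further: plate controls were vehicle for no effect and reference inhibitor for full effect; nearly all actives have a fitted effect of over 55% in size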
# Target sequence (P08659 whole entry, looked up): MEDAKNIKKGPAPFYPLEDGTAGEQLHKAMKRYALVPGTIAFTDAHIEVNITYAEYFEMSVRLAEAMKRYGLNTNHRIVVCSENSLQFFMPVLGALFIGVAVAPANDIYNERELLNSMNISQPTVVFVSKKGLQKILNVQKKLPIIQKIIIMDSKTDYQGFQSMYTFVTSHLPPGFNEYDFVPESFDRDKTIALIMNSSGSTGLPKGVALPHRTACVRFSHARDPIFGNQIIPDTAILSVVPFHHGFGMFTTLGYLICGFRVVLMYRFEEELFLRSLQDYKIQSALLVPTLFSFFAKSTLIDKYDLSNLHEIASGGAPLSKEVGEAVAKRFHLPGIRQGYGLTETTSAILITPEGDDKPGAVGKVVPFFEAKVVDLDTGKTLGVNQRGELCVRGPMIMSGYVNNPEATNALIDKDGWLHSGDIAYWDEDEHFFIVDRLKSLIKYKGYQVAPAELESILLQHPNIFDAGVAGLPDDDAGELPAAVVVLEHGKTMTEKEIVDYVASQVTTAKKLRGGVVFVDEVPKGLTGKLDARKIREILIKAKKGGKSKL
#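 Purified P. pyralis luciferase (10nM final) with 10uM D-luciferin and 10uM ATP (Km levels) in 50mM Tris acetate pH 7.5, 10mM Mg acetate, 0.01% Tween-20, 0.05% BSA; qHTS 6-point titration, ~60 µM downward; luminescence read.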
# NPC1 prom act: NPC1 promoter activation | Huh7 NPC1 promoter luciferase reporter, 24 h | 2.4% of 320,000 active | Potency, µM (top dose mostly 9.22 µM), for inactives: at the top dose activation, hits mostly activators | AID 485313; further: % of control where 0% means no effect; nearly all actives have a fitted effect of over 60% in size
#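 In 1536-well qHTS, Huh7 cells harboring an NPC1 promoter–luciferase construct received compound for 24 h; activation was quantified by luminescence following luciferase reagent addition.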
# Rab9 prom act: activates the Rab9 promoter | Potency, µM (doses to about 9.22 µM), inactives show at the highest dose activation, negative = inhibition, actives largely listed as activators | Huh7 Rab9 promoter-luciferase reporter, luminescence, 24 h | 2.8% of 320,000 active; further: % of control where 0% means no effect; nearly all actives have a fitted effect of over 60% in size
#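 Huh7 reporter line, Rab9 promoter upstream of luciferase. Compound exposure 24 h at 37 °C in reduced-serum medium with 10% FBS. Read-out: luminescence.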
# p53 reactivator: re-activators of mutant p53; H1299 p53-A138V BP100-luciferase reporter, luminescence, 24 h; Potency, µM (top dose mostly 92.2 µM), for the others: at the top dose activity change, positive = activation, actives largely listed as activators; 0.063% of 320,000 active; further: % of control where 0% means no effect; nearly all actives have a fitted effect of over 45% in size
#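 H1299 (p53-null), stable ts p53-A138V + BP100-Luc; 1000 cells/well, Opti-MEM/10% FBS; cpd 4 pt, 1:5; 24 h, 37 deg C, 5% CO2; detection reagent 10 min RT; luminescence.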
# ELG1 genotoxic: inducers of genotoxicity in HEK293T ELG1-luciferase cells; 1.3% of 330,000 active; Potency, µM (highest dose often 46 µM), for the others: at the highest dose activity change, positive = activation, most hits filed as activators; HEK293T ELG1-luciferase reporter, luminescence, 16 h; AID 504466; further: % of control where 0% means no effect; nearly all actives have a fitted effect of over 60% in size
#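 HEK293T cells expressing luciferase-tagged ELG1 were exposed to compound or DMSO vehicle for 16 hr at 37 °C and 5% CO2. Luciferase activity was then measured with ONE-Glo after 30 min at room temperature.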
# * = called active by the depositor; ? = inconclusive; . = not tested or not shown; [ ] = another dose, or the depositor's remark. Most compounds without a hit are left out; they make up all but 7.4% or so of the library. The call rests on the fitted dose curve; in most records, active means well fitted curve in the direction sought with a large enough effect; inconclusive means small, poorly fitted or top-dose-only effect, or another doubt; inactive means no such curve, though single readings can be large; an effect the other way counts as inactive or inconclusive. Potency means the concentration at half of the fitted maximal effect.
SMILES,SMN2 splice up,FLuc counter,NPC1 prom act,Rab9 prom act,p53 reactivator,ELG1 genotoxic
O=C(c1cc2ccccc2o1)c1cccs1,?,10.7µM*,3.55µM*,2.82µM*,?,15.6%
CCCCc1nc2c(c3c1C[C@H](C)OC3)CN(C(=O)NCCc1c[nH]c3ccccc13)CC2,-24.0%[9.22 µM],.,.,.,.,.
CCOc1ccccc1OCCCC(=O)Nc1nc2ccccc2[nH]1,-4.1%,-1.3%,8.3%,5.4%,8.4%,6.4%
O=C(COC(=O)c1ccc(F)c(S(=O)(=O)N2CCOCC2)c1)c1ccc(Cl)cc1,.,8.49µM*,-1.6%,2.2%,-1.7%,-1.2%
CC(c1ccco1)N(C(=O)COc1ccc(Cl)cc1Cl)c1ccccn1 (centres undefined),14.4%,4.26µM*,24.4%,?,4.7%,2.31µM*
CN(C)c1ncccc1-c1nc2ccccc2s1,4.3%,-13.4%,-1.3%,-3.2%,-2.8%,0.0%
NC(=O)C1CCN(C(=O)c2ccc3c(c2)N(Cc2cccc(Cl)c2)C(=O)c2ccccc2S3(=O)=O)CC1,.,0.3%,.,.,.,.
Cc1ccc(Cl)cc1-n1c(CCC(=O)O)ccc1-c1cccs1,-4.8%,?,.,.,.,.
CCCOc1cccc(-c2nc3ccccc3c(=O)o2)c1,.,8.49µM*,8.0%,25.6%,15.9%,?
COc1ccc(C(=O)c2sc(NC(C)C)nc2N)cc1OC,29.9%,-0.8%,-1.7%,2.0%,?,-1.3%
Cc1ccc(SCCC(=O)N2CCOCC2)cc1,?,?,26.0%,23.4%,17.5%,8.4%
O=C(Nc1ccc2oc(-c3ccccc3)nc2c1)c1cccs1,3.16µM*,3.79µM*,3.98µM*,2.51µM*,?,?
O=C(Cn1cc(S(=O)(=O)c2ccccc2)c(=O)c2cc(Cl)ccc21)Nc1ccc2c(c1)OCO2,13.2%,-0.4%,.,.,.,.
Cc1nn(-c2ccccc2)c(C)c1C(=O)OCC(=O)Nc1ccccc1F,.,4.78µM*,3.98µM*,2.24µM*,?,?
COc1ccc(C)c2sc(=NC(=O)c3cccc(N4C(=O)CCC4=O)c3)n(C)c12,.,6.75µM*,?,?,3.9%,?
O=C1Cc2c([nH]c3ccc(Br)cc23)-c2ccccc2N1,11.2µM*,.,0.517µM*,0.366µM*,.,.
COc1ccccc1/C=N/OC(=O)c1ccc(F)cc1,.,3.38µM*,3.3%,0.6%,-0.3%,3.4%
COc1ccc(C(=O)Nc2cc(C(=O)O)cc(C(=O)O)c2)cc1Cl,2.7%,-0.8%,-5.5%,-9.4%,-1.7%,-3.6%
COc1ccc(C(=O)Nc2sc3c(c2C#N)CCN(C(C)=O)C3)cc1,-29.2%,?,-25.2%,5.0%,21.3%,?
O=C(Nc1ccc(N2CCOCC2)c(F)c1)c1cccs1,.,4.26µM*,0.501µM*,0.398µM*,?,6.51µM*
CCCn1c(=NC(=O)c2cc3ccccc3o2)c(C(=O)OCC)cc2c(=O)n3ccccc3nc21,6.0%,0.4%,.,.,.,.
O=C(Nc1sc2c(c1C(=O)O)CCC2)c1ccc(F)cc1,-9.8%,16.9µM*,17.6%,28.9%,0.2%,0.5%
Cc1ccc(NC(=O)NCc2ccccn2)cc1,-3.3%,-16.0%,12.7%,6.8%,17.5%,?
Cc1ccc(C(=O)Nc2ccc(C(=O)O)cc2)cc1S(=O)(=O)N1CCC(C)CC1,-10.5%,?,.,.,.,.
O=C(N/N=C/c1cn(-c2ccccc2)nc1-c1cccs1)c1ccc(Cl)cc1,-51.9%,?,-3.1%,-5.2%,15.4%,-9.8%
SMILES,SMN2 splice up,FLuc counter,NPC1 prom act,Rab9 prom act,p53 reactivator,ELG1 genotoxic
O=C(O)c1csc(-c2ccc(Cl)cc2)n1,10.3%,-19.8%,3.0%,0.6%,-1.2%,1.0%
CN1CCSc2ccc(C(=O)Nc3cccc(F)c3)cc21,.,1.69µM*,1.41µM*,1µM*,?,2.06µM*
COc1ccc(C(=O)CCC(=O)Nc2ccc(F)cc2F)cc1,.,-9.6%,.,.,.,.
Cc1cc(C)c(C#N)c(SCc2nnc(-c3ccccc3)o2)n1,-38.6%[1.84 µM],3.01µM*,-2.4%,-4.6%,22.0%,?
Cc1cc(C)nc(Nc2nc(-c3ccccc3)cs2)n1,.,?,?,0.708µM*,?,1.64µM*
CCN(CC)C(=O)c1[nH]cnc1C(=O)NCC(=O)OCc1ccccc1,.,-0.7%,4.2%,-2.0%,.,1.7%
